In PubChem BioAssay one finds z-score and composite z-score data, which are given here for five compounds.

A short description of test [1]: optical density shifts of acrAB sulA E. coli – strain DRC41, OD650, 48 h, E. coli filamentation inducer project, primary screen (AID 1152).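 Note: E. coli MC1000 strain DRC41 lacking acrAB efflux pump and sulA.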 To be noted: higher = more signal, called active from +8 up or from −8 down.
Test [2] in a line: probe aLefty1 binding on compound microarray – biochemical, small-molecule microarray, 635/667 nm fluorescence, primary screen (AID 1153).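 Note: score merges spot fluorescence with signal-to-noise ratio from the scanned slide images.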 The note with it: higher = more signal.
Test [3] in a line: plasmodial surface anion channel blockers, osmotic lysis – cell-based, P. falciparum Indochina, OD700, 1 h, primary screen (AID 1154). The note with it: P. falciparum Indochina infected RBC osmotic lysis, higher = more signal, called active from +8 up or from −8 down.
Test [4] can be described thus: plasmodial surface anion channel blockers, osmotic lysis – cell-based, P. falciparum Indochina, OD700, 2 h, primary screen (AID 1155).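 Note: lysis reports solute entry through the parasite surface anion channel PSAC.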 To be noted: P. falciparum Indochina infected erythrocytes, higher = more signal, called active from +8 up or from −8 down.
Test [5] in a line: changes in parasitized red cell lysis, either direction – P. falciparum Indochina, OD700, 3 h, PSAC antagonist project, primary screen (AID 1156). To be noted: P. falciparum-infected erythrocytes, osmotic lysis, higher = more signal, called active from +8 up or from −8 down.
A short description of test [6]: plasmodial surface anion channel blockers, osmotic lysis – cell-based, P. falciparum Indochina, OD700, 18 h, primary screen (AID 1157). To be noted: P. falciparum Indochina infected erythrocytes, osmotic lysis OD700, 18 h; higher = more signal, called active from +8 up or from −8 down.
Test [7] can be described thus: S6 kinase pathway phospho-S6 level changes – cell-based, A549, cytoblot, luminescence, serum-stimulated, primary screen (AID 1158).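 Note: serum-stimulated A549 lung adenocarcinoma cells; signal is phosphorylated S6 detected by cytoblot immunostaining with HRP secondary.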 The note with it: 5 h, higher = more signal.
Test [8] addresses NADPH oxidase 2 (Homo sapiens) (UniProt P04839). Briefly: compounds shifting NOX2 Amplex Red fluorescence – cell-based, HEK293-NOX2, PMA-stimulated, NOX inhibitor project, primary screen (AID 1159). Note: test concentration not given here. The note with it: 45 min, higher = more signal, called active from +8 up or from −8 down.
The target in test [9] is NADPH oxidase 4 (Homo sapiens) (UniProt Q9NPH5). Briefly: compounds shifting NOX4 Amplex Red fluorescence – cell-based, HEK293-NOX4, tetracycline-induced, NOX inhibitor project, primary screen (AID 1160). To be noted: HEK293-NOX4, Amplex Red H2O2 fluorescence, 45 min; higher = more signal, called active from +8 up or from −8 down.
Test [10] addresses NADPH oxidase 5 (Homo sapiens) (UniProt Q96PH1). Description: compounds shifting NOX5 Amplex Red fluorescence – cell-based, HEK293-NOX5, NOX inhibitor project, primary screen (AID 1161). To be noted: HEK293-NOX5, ionomycin, 45 min, higher = more signal.
Test [11] can be described thus: compound effects on lung adenocarcinoma cell viability – A549, calcein-AM fluorescence, 48 h, basal, profiling panel (AID 1162). Note: test concentration not given here. To be noted: higher = more signal.
Test [12] can be described thus: compound effects on differentiated 3T3-L1 adipocyte viability – cell-based, 3T3-L1 adipocytes, calcein-AM fluorescence, 48 h, basal, profiling panel (AID 1163). Note: test concentration not given here. To be noted: 3T3-L1 adipocytes viability, higher = more signal.
The nature of test [13]: compound effects on hepatocellular carcinoma cell viability – HepG2, calcein-AM fluorescence, 48 h, basal, profiling panel (AID 1164). Note: test concentration not given here. The note with it: higher = more signal.
Test [14] in a line: compound effects on multiple myeloma cell viability – MM1S, calcein-AM fluorescence, 48 h, basal, profiling panel (AID 1165).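 Note: viability of MM1S multiple myeloma cells under basal unstimulated conditions; test concentration not given here.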 To be noted: higher = more signal.
Test [15] in a line: calcein-AM signal in unstimulated myeloma cells – cell-based, calcein-AM fluorescence, 48 h, PK04 Diversity Set, profiling panel (AID 1166).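 Note: cells grown under basal conditions without added stimulus; test concentration not given here.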 The note with it: RPMI8226 myeloma viability, higher = more signal.
A short description of test [16]: JC-1 mitochondrial signal, unstimulated HepG2 cells – cell-based, JC-1 fluorescence, 24 h, 100 nL compound, profiling panel (AID 1167). Note: test concentration not given here. To be noted: HepG2 mitochondrial potential, higher = more signal.
Test [17] is described as follows: JC-1 mitochondrial signal, unstimulated adipocytes – cell-based, JC-1 fluorescence, 3T3-L1 adipocytes, 24 h, 100 nL compound, profiling panel (AID 1168). Note: test concentration not given here. To be noted: JC-1 mitochondrial fluorescence, higher = more signal, called active from +8 up or from −8 down.
A short description of test [18]: JC-1 mitochondrial signal, unstimulated myeloma cells – cell-based, JC-1 fluorescence, RPMI8226, 24 h, 100 nL compound, profiling panel (AID 1169). Note: test concentration not given here. The note with it: JC-1 mitochondrial potential fluorescence, higher = more signal.
Test [19] can be described thus: JC-1 mitochondrial signal, unstimulated MM1S myeloma – cell-based, JC-1 fluorescence, 24 h, 100 nL compound, profiling panel (AID 1170). Note: test concentration not given here. To be noted: MM1S mitochondrial potential, higher = more signal.
A short description of test [20]: resazurin metabolic signal in A549 cells – cell-based, resazurin fluorescence, 24 h, PK04 Diversity Set, profiling panel (AID 1171). Note: test concentration not given here. To be noted: A549 viability, higher = more signal, called active from +8 up or from −8 down. (In general: Resazurin is reduced to fluorescent resorufin, in cell work by metabolically active cells.)

Each structure is given as a SMILES string. The source made the active and inactive calls.

Sequence of NADPH oxidase 4 (Homo sapiens) (Q9NPH5 whole entry, looked up): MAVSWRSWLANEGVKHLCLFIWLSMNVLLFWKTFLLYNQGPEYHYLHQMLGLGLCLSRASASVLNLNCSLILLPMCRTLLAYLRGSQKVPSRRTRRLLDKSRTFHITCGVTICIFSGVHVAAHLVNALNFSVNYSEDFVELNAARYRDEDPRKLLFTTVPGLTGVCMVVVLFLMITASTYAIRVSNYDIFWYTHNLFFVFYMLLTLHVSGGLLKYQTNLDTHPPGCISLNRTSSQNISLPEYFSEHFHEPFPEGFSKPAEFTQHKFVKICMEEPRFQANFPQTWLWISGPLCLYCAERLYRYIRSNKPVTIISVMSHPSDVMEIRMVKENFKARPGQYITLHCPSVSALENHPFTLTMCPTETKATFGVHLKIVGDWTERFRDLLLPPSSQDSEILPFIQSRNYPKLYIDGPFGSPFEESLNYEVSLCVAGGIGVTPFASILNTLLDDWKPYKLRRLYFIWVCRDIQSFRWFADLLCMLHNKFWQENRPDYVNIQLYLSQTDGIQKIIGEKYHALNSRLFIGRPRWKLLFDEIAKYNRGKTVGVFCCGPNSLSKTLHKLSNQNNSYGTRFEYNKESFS
Sequence of NADPH oxidase 5 (Homo sapiens) (Q96PH1 whole entry, looked up): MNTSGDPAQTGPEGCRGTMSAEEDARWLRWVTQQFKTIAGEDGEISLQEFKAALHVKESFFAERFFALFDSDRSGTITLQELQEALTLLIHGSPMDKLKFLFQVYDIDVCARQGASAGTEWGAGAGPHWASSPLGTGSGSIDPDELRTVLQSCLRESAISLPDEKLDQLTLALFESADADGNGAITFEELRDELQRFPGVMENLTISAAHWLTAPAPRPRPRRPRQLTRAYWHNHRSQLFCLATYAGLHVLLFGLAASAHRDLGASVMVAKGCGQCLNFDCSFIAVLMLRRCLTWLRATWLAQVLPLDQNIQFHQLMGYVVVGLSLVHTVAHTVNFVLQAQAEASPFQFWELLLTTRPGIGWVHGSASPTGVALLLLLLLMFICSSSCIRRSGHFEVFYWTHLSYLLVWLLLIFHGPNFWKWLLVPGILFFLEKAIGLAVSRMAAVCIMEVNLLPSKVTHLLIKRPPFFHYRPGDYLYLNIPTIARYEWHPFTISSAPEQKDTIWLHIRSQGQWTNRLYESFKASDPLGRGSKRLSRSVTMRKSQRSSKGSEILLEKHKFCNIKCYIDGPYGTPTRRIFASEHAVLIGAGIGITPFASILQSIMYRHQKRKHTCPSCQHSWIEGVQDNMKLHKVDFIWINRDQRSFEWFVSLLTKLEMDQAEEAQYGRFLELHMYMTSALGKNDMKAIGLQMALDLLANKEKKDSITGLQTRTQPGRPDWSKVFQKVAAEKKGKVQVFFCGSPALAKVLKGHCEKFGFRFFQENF
Sequence of NADPH oxidase 2 (Homo sapiens) (P04839 whole entry, looked up): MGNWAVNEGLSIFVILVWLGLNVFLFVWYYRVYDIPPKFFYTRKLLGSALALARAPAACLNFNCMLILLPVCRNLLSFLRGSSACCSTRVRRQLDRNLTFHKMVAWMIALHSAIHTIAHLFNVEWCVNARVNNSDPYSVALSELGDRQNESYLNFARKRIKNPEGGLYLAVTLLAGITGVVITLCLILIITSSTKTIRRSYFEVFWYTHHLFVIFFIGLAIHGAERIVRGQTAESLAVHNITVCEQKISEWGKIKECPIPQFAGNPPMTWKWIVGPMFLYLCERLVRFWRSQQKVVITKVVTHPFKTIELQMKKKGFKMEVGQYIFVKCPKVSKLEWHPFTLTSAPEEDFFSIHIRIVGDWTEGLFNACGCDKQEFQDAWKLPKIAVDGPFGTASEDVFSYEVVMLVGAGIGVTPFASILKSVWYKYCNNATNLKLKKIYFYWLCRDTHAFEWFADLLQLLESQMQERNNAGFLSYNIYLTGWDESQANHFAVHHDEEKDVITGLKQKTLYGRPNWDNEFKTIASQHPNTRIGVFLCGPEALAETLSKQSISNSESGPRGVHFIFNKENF

On to `CC(C)C(CO)N1C(=O)[C@@H]2[C@H]3C(=O)OCC=C[C@H]3OC23C=CCN(C(C)(C)C)C(=O)[C@@H]13` (stereo not given in full), for which the z-score is -0.875 (inactive) in test [1]; 0.897 (inactive) in test [3]; 0.226 (inactive) in [4]; 0.697 (inactive) in [5]; 0.0863 (inactive) in [6]; -0.154 in [7]. For the same compound, the z-score was 0.997 (inactive) in test [8]; 0.16 (inactive) in test [9]; 1.92 in [10]; -0.234 in [11]; -0.783 in [12]; -0.543 in [13]. The z-score in [14] is 0.583; in [15] it was -0.251; in test [16] it was -1.16; in test [17], -0.0819 (inactive); in test [18], 0.185; in test [19] it was 0.264. Moreover, in [20], the z-score is -0.166 (inactive). In [2], this compound returned a composite z-score of -0.155.

As to `CC1(C)C(=O)C(c2ccccc2)=C2CN3C(=O)N(CCc4ccccc4)C(=O)C3(Cc3ccc(F)cc3)C=C21` (stereo not given), the z-score in [1] was -2.48 (inactive); in test [3], 2.94 (inactive); in test [4], 0.371 (inactive); in [5], 1.8 (inactive); in test [6], 0.765 (inactive); in test [7], -0.16. For the same compound, the z-score in test [8] was -0.952 (inactive); in test [9] it was -4.15 (inactive); in [10] it was -3.9; in test [11], -0.767; in [12], 0.366; in [13], 0.184. The z-score is -1.24 in [14]; -1.81 in test [15]; 0.39 in test [16]; -1.91 (inactive) in test [17]; -0.733 in test [18]; -0.59 in test [19]. In test [20], the z-score is -0.745 (inactive). The composite z-score in test [2] turned out to be 0.595.

For the compound `C=C(/C(=C/C[C@@H](OC(C)=O)c1ccc(CO)o1)c1cc(C(=O)OC)ccc1OC)C(C)C`, the z-score in test [1] is 0.225 (inactive); in test [3], 4.3 (inactive); in [4], 0.758 (inactive); in test [5], 1.35 (inactive); in test [6], 0.479 (inactive); in test [7], -0.0642. The z-score in [8] was -0.169 (inactive); in test [9], -0.673 (inactive); in test [10], -0.988; in [11], 1.62; in test [12], -0.634; in [13], 0.377. Besides, the z-score was -0.998 in test [14]; 0.0028 in test [15]; -0.241 in test [16]; -0.298 (inactive) in test [17]; -0.544 in [18]; -1.2 in test [19]. Further, the z-score in [20] was -0.0571 (inactive). The same compound yielded a composite z-score in test [2] of -0.0536.

In the case of `COc1ccc(C#Cc2ccc3c(c2)[C@]2(C(=O)N3)[C@H](c3ccc(OCCO)cc3)N3[C@H](c4ccccc4)[C@H](c4ccccc4)OC(=O)[C@H]3[C@@H]2C(=O)N2CCc3cc(OC)c(OC)cc3C2)cc1`, the z-score in test [1] was -0.433 (inactive); in [3], 3.24 (inactive); in test [4], 2.77 (inactive); in test [5], 1.15 (inactive); in test [6], 1.1 (inactive); in test [7], -0.298. Also, the z-score is 0.661 (inactive) in test [8]; 0.621 (inactive) in test [9]; 0.27 in test [10]; 0.0926 in test [11]; 0.485 in [12]; 0.477 in [13]. Moreover, the z-score in [14] was -1.25; in test [15], 0.343; in test [16], 0.37; in test [17] it was 3.73 (inactive); in [18], -1.23; in test [19], -1.49. The z-score in test [20] was -0.0906 (inactive). In addition, the composite z-score in test [2] was -0.261.

Regarding `CN1C(=O)C2C=CC(C(O)c3cc(C(F)(F)F)cc(C(F)(F)F)c3)N(NC(=O)OC(C)(C)C)C2C1=O` (stereo not given), the z-score in [1] was -1.13 (inactive); in test [3], -0.0698 (inactive); in [4], 0.118 (inactive); in test [5], -0.548 (inactive); in test [6], 1.2 (inactive); in test [7], -0.636. Also, the z-score is -0.694 (inactive) in [8]; -1.47 (inactive) in [9]; 1.5 in test [10]; -1.29 in test [11]; -0.122 in test [12]; -0.938 in test [13]. In addition, the z-score was 0.319 in test [14]; -1.06 in test [15]; -1.28 in test [16]; 1.03 (inactive) in test [17]; 0.191 in [18]; 0.546 in test [19]. The z-score in [20] was 1.14 (inactive). In addition, the composite z-score in test [2] came to 0.363.
